In PubChem BioAssay (NCATS):
Where “and” joins values, the source holds several entries; their conditions need not be identical. Equal values may be shown once. Records with an inconclusive call do not appear. Calls of active or inactive are those of the source. Unless noted, calls follow the shape of the full dose curve.

Experiments:
[1] = qHTS drug screen for cell cycle checkpoint inhibitors in PARPi-resistant BRCA-mutant ovarian cancer cell lines. (AID 1963452); details: PEO1/OlaR viability, CellTiter-Glo luminescence, 96 h; for Z-AUC: stronger effect = lower value
Method in brief: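 PEO1, PEO4 and PEO1/OlaR ovarian cancer cells, 600 per well, exposed 96 h at 37C to a dilution series. Viability read by CellTiter-Glo luminescence, normalized to DMSO and empty wells; activity summarized as Z-AUC.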

[2] = qHTS profiling for inhibitors of Plasmodium falciparum proliferation (AID 504749; active = well fitted inhibition curve with a large enough effect; also: nearly all actives have a fitted effect of over 60% in size); details: P. falciparum in erythrocytes, SYBR Green DNA, 72 h
Text: NIH National Institute of Allergy and Infectious Diseases [NIAID] NIH Chemical Genomics Center [NCGC] MLPCN Grant: None Assay Provider: Xinzhuan Su, NIAID NCGC Assay Overview: Plasmodium falciparum is a virulent malarial parasite that kills 1-2 million people worldwide each year. Transmitted by mosquitoes, the sporozoite form of the parasite enters the blood stream to infect hepatocytes, where they become merozoites that infect red blood cells (erythrocytes). Within erythrocytes, merozoites begin a […] cycle of growth and division, after which the parasite is released to infect new red blood cells. Gametocytes, which form within erythrocytes as well, circulate in the bloodstream and are ingested by the mosquito, thereby completing the life cycle. To profile malarial isolates for differential chemical responses and to identify inhibitors of malarial growth, an assay that measures P. falciparum growth and replication within erythrocytes was employed. This assay uses a DNA binding fluorescent dye (SYBR Green) to detect parasite DNA following cell lysis. Because mature erythrocytes lack DNA, only Plasmodium-derived DNA is detected.
NCGC Assay Protocol Summary: The SYBR Green viability assay was adapted from a method described previously (Plouffe et al., 2008). For screening 3 ul culture medium was dispensed into 1536 well black clear bottom plates (Aurora Biotechnologies) using a Multidrop Combi (Thermo Fisher Scientific Inc.), 23 nL compounds in DMSO were added by a pin tool (Kalypsys), and 5 ul of erythrocytes infected with P. falciparum (0.3% parasitemia, 2.5% hematocrit final concentration) were added. The plates were incubated at 37 C in a humidified incubator in 5% CO2 for 72 h, and 2 ul lysis buffer (20 mM Tris HCl, 10 mM EDTA, 0.16% saponin, 1.6% triton X, 10X SYBR Green I supplied as 10,000X […] by Invitrogen) was added to each well. The plates were mixed for 25 sec with gentle shaking and incubated overnight at room temperature in the dark. The following morning, fluorescence intensity at 485(14) nm excitation and 535(25) nm emission wavelengths was measured on an EnVision (Perkin Elmer) plate reader. Plate reads were normalized relative to the control inhibitor (0.29 uM artemisinin) and vehicle (DMSO) wells present on each plate and then corrected by an algorithm using vehicle-only control plates at the beginning and end of the compound plate stack.

[3] = measured here: PEO1 parental Z-AUC
Potency is read from the fitted curve at half-maximal effect.

SMILES	Z-AUC [1]	Z-AUC [1, 3]	Z-AUC ([1]; measured here: PEO4 Z-AUC)	Potency [1]	Potency ([2]; parasite line A)	Potency ([2]; parasite line B)
O=C(C(c1ccccc1)c1ccccc1)N1CCN(CC(O)COc2cccc3ncccc23)CC1 (configuration not stated)	0.889 (inactive)	0.623	0.296			
O=C(/C=C\n1cnc(-c2cc(C(F)(F)F)cc(C(F)(F)F)c2)n1)N1CC(F)(F)C1	-0.848 (inactive)	-1.85	-1.38			
COc1cccc(Nc2ncnn3ccc(CN4CC[C@@H](N)[C@H](O)C4)c23)c1		-1.46	-1.16	2.19 µM (active)		
CCO[C@@H]1OC(=O)C[C@@H]1NC(=O)[C@@H]1CCCN1C(=O)[C@@H](NC(=O)c1ccc(N)c(Cl)c1)C(C)(C)C	0.612 (inactive)	0.457	0.143			
COc1c(Nc2ncc(Cl)c(N[C@H]3[C@@H](C(N)=O)[C@@H]4C=C[C@H]3C4)n2)ccc2c1CC[C@@H](N1CCOCC1)CC2	0.583 (inactive)	0.18	0.103			
O=C(/C=C/c1cccc(S(=O)(=O)Nc2ccccc2)c1)NO	-0.934 (inactive)	-1.03	-1.35			
CCCCNc1ncc2c(-c3ccc(CN4CCN(C)CC4)cc3)cn(C3CCC(O)CC3)c2n1 (configuration not stated)	-1.53 (inactive) and -0.825 (inactive)	-1.06 and -0.682	-1.13 and -0.785			
CC[C@]1(O)CC2CN(CCc3c([nH]c4ccccc34)[C@@](C(=O)OC)(c3cc4c(cc3OC)N(C)[C@H]3[C@@](O)(C(=O)OC)[C@H](OC(C)=O)[C@]5(CC)C=CCN6CC[C@]43[C@@H]65)C2)C1 (some centres not stated)	-0.152 (inactive)	-1.01	-0.893		2.51 µM (active)	3.98 µM (active)
c1cc(Nc2cc(C3CC3)[nH]n2)nc(Nc2ccc3nc[nH]c3c2)n1	-1.72 (inactive)	-2.08	-2.23			
COc1ccc(N(C)c2nc(C)nc3ccccc23)cc1		-2.78	-2.81	0.0039 µM (active)		
NC[C@@](O)(c1ccc(Cl)cc1)c1ccc(-c2cn[nH]c2)cc1		-1.09	-1.28	13.8 µM (active)		
CC(C)(C)C(=O)CN1C(=O)[C@H](NC(=O)Nc2cccc(C(=O)O)c2)CN(C2CCCCC2)c2ccccc21	1.75 (inactive)	1.32	1.22			
Cc1[nH]nc(C(F)(F)F)c1Cc1sc2c(c1C(=O)N1C[C@](C)(O)CO1)c(=O)n(C)c(=O)n2C(C)C	0.988 (inactive)	0.611	0.623			
CNC(=O)c1cccc(-c2ccc3c(N4CCOC[C@@H]4C)nc(N4CCOC[C@@H]4C)nc3n2)c1	-1.02 (inactive)	-0.895	-0.994			
CC(O)c1cc(C(=O)N[C@@H](C)Cn2ccc(-c3ccc(C#N)c(Cl)c3)n2)n[nH]1 (some centres not stated)	-0.266 (inactive)	-0.668	-0.279			
CCNC(=O)Nc1ncc(-c2cc(-c3c(C)cc(OC)cc3C)nc(-c3cnccn3)n2)s1	0.457 (inactive)	1.44	1.47			
COC(=O)N(C)c1c(N)nc(-c2nn(Cc3ccccc3F)c3ncccc23)nc1N	0.294 (inactive)	0.888	0.894			
CN1CCN(C(=O)c2ccc3cc(CCNc4ncnc5ccc(C#N)cc45)ccc3c2)CC1	-0.0214 (inactive)	-0.289	-0.499			
Nc1ccc(/C=C/C(=O)NCc2cc3cc(-c4ccc(C(=O)N5CCC(F)(F)CC5)cc4)cc(-c4ccc(F)cc4)c3o2)cn1	-0.388 (inactive)	-0.891	-0.788			

SMILES	Z-AUC [1]	Z-AUC [1, 3]	Z-AUC ([1]; measured here: PEO4 Z-AUC)	Potency [1]	Potency ([2]; parasite line A)	Potency ([2]; parasite line B)
Cc1c(C(=O)N2CCOc3ccc(-c4ccc(N)nc4)cc3C2)ccc(S(C)(=O)=O)c1F	0.331 (inactive)	0.561	0.378			
C[C@@H]1CCN(C(=O)N2CCCC2)C[C@@H]1N(C)c1ncnc2[nH]ccc12	-0.093 (inactive)	0.799	1.07			
CCS(=O)(=O)N1CCN(c2ccc(Nc3ncc(C(N)=O)c(NC4CC4)n3)cc2)CC1	0.319 (inactive)	-0.223	-0.0452			
COc1ccc(C(=O)C2CCN(CC(=O)N(Cc3nc4c(c(=O)[nH]3)COCC4)CC3CC3)CC2)cc1	-0.974 (inactive)	-0.643	-0.695			
CNC(=O)c1cc(Oc2ccc3nc(N[C@@H]4CCCC[C@H]4O)sc3c2)ccn1	-0.222 (inactive)	-0.612	-0.476			
COc1cc(C(=O)NC2CCN(C)CC2)c(F)cc1Nc1ncc2c(n1)N(C1CCCC1)CC(F)(F)C(=O)N2C		-2.61	-2.16	0.245 µM (active)		
Cc1nc([C@](C)(O)CO)sc1-c1cnc(N)c(O[C@H](C)c2cc(F)ccc2-n2nccn2)c1	1.59 (inactive)	0.437	-0.14			
Cn1cncc1C(N)(c1ccc(Cl)cc1)c1ccc2c(c1)c(-c1cccc(Cl)c1)cc(=O)n2C (configuration not stated)	-1.06 (inactive)	-0.892	-0.873			
CC(C)c1cc(CNc2nc(Nc3cc(C4CC4)[nH]n3)cc(N3CCN(C)CC3)n2)on1		-1.91	-2.1	0.549 µM (active)		
Clc1cc2c(NC3CCCC3)nnc(-c3ccncc3)c2cc1Cl	-0.0819 (inactive)	0.551	0.556			
COCCOc1ccc(N2CCN(CCn3ncc4c3nc(N)n3nc(-c5ccco5)nc43)CC2)cc1	-0.648 (inactive)	-0.346	-0.723			
CS(=O)(=O)N1CCC(NC(=O)c2[nH]ncc2NC(=O)c2c(Cl)cccc2Cl)CC1	-1.39 (inactive)	-1.73	-1.67			
Cc1cc(C)c(CNC(=O)c2cc(-c3ccc(CN4CCOCC4)cc3)cc3c2cnn3C2CCCC2)c(=O)[nH]1	0.564 (inactive)	-0.591	0.1			
Cc1c(NC(=O)c2cc(C(N)=O)nc3cc(F)ccc23)c(C(F)(F)F)nn1Cc1ccc(C#N)cc1	-2.01 (inactive)	-1.49	-1.92			
C[C@H](Nc1ncnc2nc[nH]c12)c1cc2ccc(F)cc2nc1-c1ccccn1	-0.541 (inactive)	-0.257	0.432			
CC(=O)O[C@H]1C(=O)[C@@]2(C)[C@H]([C@H](OC(=O)c3ccccc3)[C@]3(O)C[C@H](OC(=O)[C@H](O)[C@@H](NC(=O)c4ccccc4)c4ccccc4)C(C)=C1C3(C)C)[C@]1(OC(C)=O)CO[C@@H]1C[C@@H]2O					0.355 µM (active)	0.251 µM (active)
C=CC(=O)Nc1cccc(Nc2nc(Nc3ccc(N4CCN(C(C)=O)CC4)cc3OC)ncc2C(F)(F)F)c1	-0.226 (inactive)	0.717	-0.058			
Cc1cc(Nc2cc(N3CCN(C)CC3)nc(/C=C/c3ccccc3)n2)n[nH]1		-1.58	-1.32	0.49 µM (active)		
